Consider 14 compounds from PubChem BioAssay (NCI).

The structures appear in SMILES notation. About 83,000 compounds went through this panel and 20% of them were active in at least one assay; those are over-represented in the sample as a whole.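 Treatment: one concentration, 48 hours, 96-well format. Scoring: percent growth, with anything below 10 considered active.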 Values without a mark were called inactive. Activity calls are given as the source filed them.

Assay in all cases: NCI-60 one-dose screen, 48 h (100 = growth as untreated, 0 = no growth, -100 = all killed)
What all share (details): 10 µM

Assay [1] concerns OVCAR-8 ovarian.
Assay [2] concerns OVCAR-5 ovarian.
Assay [3] relates to OVCAR-4 ovarian.
The test system of assay [4] is SK-OV-3 ovarian.
For assay [5], the system named is IGROV1 ovarian.
Assay [6] deals with OVCAR-3 ovarian.
Assay [7] has as its system HS 578T breast.
Assay [8] deals with NCI/ADR-RES ovarian.
The test system of assay [9] is T-47D breast.
Assay [10] deals with MDA-MB-435 melanoma.
Assay [11] deals with SW-620 colon.
The test system of assay [12] is MCF7 breast.
Assay [13] relates to HCT-116 colon.
Assay [14] deals with KM12 colon.
In assay [15] the test system is BT-549 breast.
Assay [16] has as its system HCC-2998 colon.

Turning to `COc1cc2c(cc1OCCCN1CCN(c3ncnc4ccccc34)CC1)N=CC1CCCN1C2=O` (stereo not given), the growth is -54.7% (active) in assay [1]; 17.7% in [2]; 4.86% (active) in assay [3]; 19.8% in assay [4]; -28.9% (active) in assay [5]; -35.2% (active) in [6]. In addition, the growth in assay [7] is -57.6% (active); in assay [8], 15.9%; in [9], 25%; in assay [10] it was -67.8% (active); in [11], -24% (active); in [12] it was -17.4% (active). The growth in assay [13] was 11.7%; in assay [14], -24.8% (active).

For `Cc1ccc(NC(=O)NC2CCCCC2)cc1`, the growth is 106% in assay [1]; 103% in [2]; 114% in assay [3]; 105% in assay [5]; 109% in assay [6]; 107% in assay [7]. Moreover, the growth is 110% in assay [8]; 93.2% in [9]; 115% in assay [15]; 105% in assay [10]; 108% in [11]; 93.8% in assay [12]. Also, the results for the growth in assay [13], in assay [16] and in assay [14] were 105%, 111% and 101%, respectively.

Regarding `COc1ccc(-c2cc(-c3cccc(NS(C)(=O)=O)c3)nc(N)c2C#N)cc1`, the growth in assay [1] was 37.6%; in assay [2] it was 53.8%; in assay [3], 51.3%; in assay [4], 20.3%; in assay [5], 73.4%; in assay [6], -48.4% (active). For the same compound, the growth in assay [7] is -14.3% (active); in [9], 57.5%; in assay [15], 40.1%; in assay [10] it was -55.2% (active); in assay [11] it was 27.4%; in [12] it was 16.5%. The figures for the growth in assay [13], in assay [16] and in [14] were 17%, -25.7% (active) and 17.6%, respectively.

As for `CC/C(=C(/c1ccc(OCCN(C)C)cc1)c1ccc(OC(=O)CCCCCCCCC(=O)c2c(C)[nH]c(/C=C3\N=C(c4ccc[nH]4)C=C3OC)c2C)cc1)c1ccccc1`, the growth in assay [1] was 86.8%; in assay [2] it was 103%; in [3], 61.6%; in [5], 90.3%; in [6], 89.6%; in [7] it was 58.3%. The growth is 91.8% in assay [8]; 48.3% in assay [9]; 69.2% in assay [15]; 52.8% in assay [10]; 53.8% in [11]; -2.49% (active) in [12]. Further, the growth in assay [13] was 21.6%; in assay [16] it was 100%.

On to `COc1ccc2c(c1)[n+]([O-])c(C#N)c(NC(=O)c1ccco1)[n+]2[O-]`, for which the growth is 65.3% in [1]; 111% in [2]; 93.8% in assay [3]; 91.2% in [4]; 118% in assay [5]; 113% in [6]. Besides, the growth in assay [7] was 92.5%; in assay [8] it was 111%; in assay [9], 91.5%; in assay [10], 104%; in assay [12], 90.8%; in assay [13] it was 99.9%. Further, the growth in [14] is 105%.

Take `ClCC#CCSc1ncnc2c1ncn2CC#CCCl`: the growth in assay [1] is 24.4%; in assay [2], 14.1%; in [3], 34.3%; in assay [4] it was 45.7%; in [5], 30.7%; in assay [6], -27.5% (active). The growth is 107% in assay [7]; -23.1% (active) in [9]; 27.5% in assay [15]; 0.673% (active) in assay [10]; 2.37% (active) in assay [11]; 20.2% in [12]. For the same compound, the growth in [13] is -49% (active); in [16], -24.9% (active); in assay [14] it was 6.96% (active).

On to `COc1cc2c(cc1OCCCCCCN1CCN(CC(=O)Nc3ccc(Cl)cc3C(=O)c3ccccc3Cl)CC1)N=CC1CCCN1C2=O` (stereo not given), for which the growth was -81.7% (active) in [1]; -74.4% (active) in [2]; -88.9% (active) in assay [3]; -90.2% (active) in assay [4]; -79% (active) in assay [5]; -91.9% (active) in [6]. Also, the growth in assay [7] is -83.5% (active); in assay [8] it was -60.8% (active); in [9] it was -57.8% (active); in assay [10], -81.2% (active); in assay [11] it was -83.6% (active); in [12] it was -7.24% (active). Moreover, the growth in assay [13] was -42.3% (active); in assay [14], -75.9% (active).

Turning to `C[N+](C)(C)c1ncnc2nc[nH]c12`, the growth was 102% in [1]; 80.3% in [2]; 103% in [3]; 97.3% in assay [4]; 112% in assay [6]; 101% in assay [7]. The growth in [8] is 94.1%; in assay [9], 91.7%; in assay [10], 95.3%; in assay [11] it was 120%; in [12] it was 90.8%; in [13], 97.3%. Moreover, the growth was -10.1% (active) in assay [16] and 110% in assay [14].

As to `CCCCCCCCCCCCCCCCN(C(C)c1ccccc1)S(=O)(=O)c1ccc(OC)c(N)c1` (stereo not given), the growth in assay [1] was 104%; in [2] it was 104%; in assay [3], 92.1%; in assay [4], 112%; in [5] it was 129%; in [6], 107%. Also, the growth in [7] is 126%; in [8], 98.7%; in [9], 113%; in assay [10] it was 108%; in [11] it was 99.7%; in assay [12], 95.9%. Also, the growth in assay [13] was 101%; in assay [16], 97.6%; in assay [14], 100%.

`CC(C)=NNc1ncnc2c1ncn2C1OC(CO)C(O)C1O` (stereo not given): the growth in assay [1] was 25.7%; in assay [2] it was 49.2%; in assay [3], 26.4%; in [4], 4.34% (active); in assay [5], 64.5%; in assay [6] it was 3.84% (active). Also, the growth in assay [7] is -2.14% (active); in [9] it was 19.2%; in assay [15], 43%; in assay [10], 18%; in [11], 9.33% (active); in assay [12] it was 12.2%. The growth in assay [13] was 1.45% (active); in assay [16], -10.2% (active); in assay [14] it was 2.36% (active).

For the compound `COc1ccc(C2CC(c3ccc(N(C)C)cc3)=NN2c2ccc(S(N)(=O)=O)cc2)cc1` (stereo not given), the growth is 42.3% in assay [1]; 84.3% in assay [2]; 48.6% in assay [3]; 70.3% in [4]; 56.6% in assay [5]; 54.7% in [6]. For the same compound, the growth is 96.7% in [7]; 36.9% in [9]; 75% in assay [15]; 36.9% in [10]; 58% in [11]; 20.5% in assay [12]. For the same compound, the growth in assay [13] was 18.7%; in assay [16], 75%; in assay [14] it was 29.1%.

With `O=C(Cc1csc2nc(-c3ccc(Cl)cc3)cn12)N/N=C/c1ccccc1O`, the growth in [1] is 41.6%; in assay [2], 58.2%; in [3] it was 43.2%; in [4] it was 52.7%; in assay [5] it was 11.7%; in [6] it was 13.9%. The growth was 41.3% in assay [8]; 57.7% in assay [9]; 62.6% in assay [15]; 67.4% in assay [10]; 42.5% in assay [12]; 36.6% in assay [13]. In addition, in assay [14], the growth is 36.5%.

As for `COc1ccc(OC)c(/C=C/c2nnc(Nc3ccc(Cl)cc3)o2)c1`, the growth is 66.7% in assay [1]; 103% in [2]; -16% (active) in assay [3]; 32.9% in [4]; 80.6% in [5]; 32.1% in assay [6]. For the same compound, the growth was 6.91% (active) in assay [7]; -4.56% (active) in [9]; 69.8% in assay [10]; 66.7% in [11]; 74.5% in assay [12]; 21.9% in assay [13]. Further, the values for the growth in assay [16] and in assay [14] were 55.4% and 86.5%, respectively.

With `Cc1cs/c(=N\NC(=O)c2cc(-c3cc4ccccc4o3)nn2-c2ccccc2)n1-c1ccccc1`, the growth in assay [1] is 90.8%; in [2] it was 107%; in assay [3], 82.1%; in assay [4], 91.2%; in [5] it was 2.32% (active); in [6] it was 67%. The growth was 49.7% in [7]; 87.1% in [8]; 69.6% in [9]; 102% in assay [10]; 93.4% in assay [11]; 73.4% in assay [12]. Further, the growth in assay [13] is 83%; in assay [14], 98.6%.
